An excerpt weighted towards active compounds, which were near 2.4% of everything screened.
POLH inh = qHTS for Inhibitors of Polymerase Eta; DNA polymerase eta (Homo sapiens), Q9Y253; recombinant Pol eta, fluorescent DNA replication assay; Potency, µM (highest dose often 114 µM), hits mostly inhibitors; 1.2% of 390,000 active
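Fluorescent replication assay: 50 nM final substrate added after a 15 min room-temperature compound preincubation with 10 nM enzyme. Signal taken at 0 min and again at 10 min.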
FEN1 inhibitor = qHTS Assay for the Inhibitors of Human Flap endonuclease 1 (FEN1); AID 588795, 2011; Potency, µM (titrated, usually from 114 µM), most hits filed as inhibitors; 0.35% of 390,000 active; Recombinant FEN1 flap cleavage, fluorescence, 15 min; also: nearly all actives have a fitted effect of over 65% in size
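Steps: FEN1 (10 nM) dispensed; compound added by pin tool; 15 min at room temperature; substrate added to 50 nM final; reads at 0 min and 15 min; data normalized and fitted (four-parameter Hill).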
POLI inh = qHTS for Inhibitors of Polymerase Iota; DNA polymerase iota (Homo sapiens), Q9UNA4; Pol iota fluorescent replication assay, 10 min; Potency, µM (top dose mostly 115 µM), most hits filed as inhibitors; 1% of 390,000 active
Target sequence (Q9UNA4 whole entry, looked up): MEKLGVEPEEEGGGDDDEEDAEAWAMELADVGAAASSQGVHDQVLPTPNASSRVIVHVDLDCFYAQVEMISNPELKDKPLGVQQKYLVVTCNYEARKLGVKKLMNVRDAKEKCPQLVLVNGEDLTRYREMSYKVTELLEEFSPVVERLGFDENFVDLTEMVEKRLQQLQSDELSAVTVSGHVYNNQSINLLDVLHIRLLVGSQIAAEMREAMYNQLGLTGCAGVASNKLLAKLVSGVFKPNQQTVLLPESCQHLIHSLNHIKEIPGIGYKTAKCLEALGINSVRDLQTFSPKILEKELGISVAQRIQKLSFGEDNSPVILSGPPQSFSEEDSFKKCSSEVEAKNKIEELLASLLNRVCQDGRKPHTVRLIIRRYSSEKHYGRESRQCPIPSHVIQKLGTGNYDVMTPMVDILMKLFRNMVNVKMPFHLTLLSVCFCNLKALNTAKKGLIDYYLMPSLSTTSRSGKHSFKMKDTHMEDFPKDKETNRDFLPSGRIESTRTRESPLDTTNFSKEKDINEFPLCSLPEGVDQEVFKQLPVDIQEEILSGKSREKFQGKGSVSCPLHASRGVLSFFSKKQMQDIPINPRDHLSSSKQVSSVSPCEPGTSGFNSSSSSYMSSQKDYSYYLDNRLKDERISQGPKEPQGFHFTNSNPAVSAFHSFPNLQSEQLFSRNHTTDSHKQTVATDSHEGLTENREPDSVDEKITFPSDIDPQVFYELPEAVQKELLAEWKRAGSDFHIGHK
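Fluorescent replication assay read twice, at 0 min and 10 min after adding 50 nM (final) substrate. Enzyme (10 nM) and compounds were first incubated 15 min at room temperature; enzyme-free buffer wells were negative controls.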
WRN helicase inh = qHTS for Inhibitors of WRN Helicase; 0.46% of 360,000 active; AID 651768, 2012; WRN helicase unwinding, fluorescent forked duplex, kinetic; Bifunctional 3'-5' exonuclease/ATP-dependent helicase WRN (Homo sapiens), Q14191; Potency, µM (highest dose often 114 µM), most hits filed as inhibitors; also: nearly all actives have a fitted effect of over 55% in size
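Screening of the MLSMR collection measured strand separation of a quenched forked DNA duplex (100 nM) by 20 nM WRN with 2 mM ATP, all final. Compounds were preincubated with enzyme 15 min at room temperature.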
POLB inh = qHTS Assay for Inhibitors of DNA Polymerase Beta | P06746 | Pol beta primer extension/strand displacement, fluorescence kinetic | Potency, µM (doses to about 114 µM), actives largely listed as inhibitors | 1.3% of 340,000 active
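10 nM enzyme + cpd, 15 min RT; start with substrate 50 nM final; read 0 min and after 10 min RT. Corrected, normalized data; 4-parameter Hill curve fit.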
POLK inh = qHTS for Inhibitors of Polymerase Kappa | AID 588579, 2011 | DNA polymerase kappa (Homo sapiens), Q9UBT6 | 0.53% of 400,000 active | purified Pol kappa, fluorescent DNA synthesis assay, 10 min | Potency, µM (titrated, usually from 107 µM), hits mostly inhibitors
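Here, compound and 10 nM enzyme are combined for 15 min at room temperature; adding 50 nM substrate (final) starts DNA synthesis, tracked by fluorescence at 0 and 10 min against buffer-only wells.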
Numbers stand for hits; . = inactive; ? = inconclusive; / = no result given; [ ] = dose if it differs, or a comment. Calls follow the shape of the dose curve; as a rule, active = well fitted curve in the direction sought with a large enough effect; inconclusive = small, poorly fitted or top-dose-only effect, or another doubt; inactive = no such curve, though single readings can be large; an effect the other way counts as inactive or inconclusive.

SMILES	POLH inh	FEN1 inhibitor	POLI inh	WRN helicase inh	POLB inh	POLK inh
O=C1OC(NC(=O)c2ccccc2)C(n2cc(CO)nn2)=C1Cl (centres undefined)	.	.	?	50.1µM	.	.
COc1cccc(-c2nnc3n(Cc4ccc(F)cc4)c(=O)c4ccccc4n23)c1	.	.	.	/	.	.
Oc1ccc(N=Cc2ccc(O)c(O)c2)cc1	3.2µM	?	13µM	32µM	?	45µM
CCCCC1=CC2=C(c3ccco3)C(=O)C(C)(OC(=O)c3ccc(OC)cc3)C(=O)C2=CN1Cc1ccc2c(c1)OCO2 (centres undefined)	.	.	?	.[11.6 µM]	35µM	.
COCCn1c(=O)c(-c2ccccc2)nc2cnc(N3CCNCC3)nc21	/	/	/	/	/	.
CC(C)[C@H](NC(=O)C1CCN(S(=O)(=O)c2ccc(F)cc2)CC1)C(=O)NCc1ccncc1	.	.	.	.	.	.
CC(=O)c1sc2nc(-c3ccco3)ccc2c1N	28.2µM	?	5.01µM	?	12.6µM	79.4µM
O=C(O)CC(NC(=O)C(c1ccccc1)c1ccccc1)c1ccco1 (centres undefined)	.	.	.	.	.	.
Cc1cc(OCC(=O)N(C)Cc2ccccc2)cc(C)c1Cl	.	.	.	.	.	.
COCCCN1C(=O)C(=O)/C(=C(/O)c2ccc(OC(C)C)cc2)C1c1ccncc1 (centres undefined)	.	.	.	.	.	.
COc1ccc(CCNC(=O)c2ccc(N3CCCCS3(=O)=O)cc2)cc1OC	.	.	79.4µM	.	?	.
O=C(Cc1ccccc1)N/N=C/c1ccc(OC(=O)/C=C\c2ccco2)cc1	.	.	?	.	.	?
Cc1noc(C)c1C(=O)N1CCCC(N2CCN(c3cccc(C(F)(F)F)c3)CC2)C1 (centres undefined)	.	.	.	.	.	.
CCCCCCN1C[C@H](O)[C@@H](n2cc(-c3ccc(F)cc3)nn2)C[C@@H]1c1ccc(C)cc1	.	/	/	.	/	/
COc1cccc(NC(c2nnc(-c3ccccc3)o2)c2ccc(F)cc2Cl)c1 (centres undefined)	?	.	.	/	.	.
CCCCC1=CC2=C(c3ccco3)C(=O)C(C)(OC(=O)c3ccc(OC)cc3)C(=O)C2=CN1CCc1ccccn1 (centres undefined)	.	.	11µM	.	50µM	.
O=C1c2ccccc2C(=O)N1/N=C/c1ccc(O)c(O)c1O	1.6µM	11µM	?	8.9µM	?	1.4µM
CCc1ccccc1NC(=O)C1CCCN1S(=O)(=O)c1ccc(-c2ccc(=O)[nH]n2)s1 (centres undefined)	40µM	.	?	.[11.6 µM]	.	.
O=C1Nc2ccccc2-n2nnnc2C1N1CCN(c2ccc(C(F)(F)F)cn2)CC1 (centres undefined)	/	/	/	.	/	/
Cc1cc(C)c(O)c(-c2cc(C(=O)Nc3cccnc3)[nH]n2)c1	.	.	?	.	56µM	.
CCCC(C)NC(=O)c1c2c(nc3ccccc13)CCC2 (centres undefined)	?	.	?	.[11.6 µM]	18µM	?
COc1ccc(-c2nc3n(n2)C(c2ccc(OC)c(OC)c2)C(C(=O)Nc2cccnc2)=C(C)N3)cc1 (centres undefined)	50µM	.	.	/	.	.
O=C(O)c1cc(N/N=C/c2ccc(OCc3ccccc3)cc2)ccc1Cl	.	.	.	.	50µM	.
CCc1ccccc1NC(=O)C1CCN(C2=NS(=O)(=O)C(c3ccc(C)c(C)c3)=C2C)CC1	/	.	.	/	13µM	.
NC(=O)C[C@@H]1NC(=O)[C@H](CCC(=O)O)NC(=O)c2cc([N+](=O)[O-])cc(I)c2OCC[C@@H](C(N)=O)NC1=O	35µM	.	.	.	.	?
SMILES	POLH inh	FEN1 inhibitor	POLI inh	WRN helicase inh	POLB inh	POLK inh
O=C(CSc1nc2sc3c(c2c(=O)n1-c1ccccc1)CCCC3)N/N=C/c1ccccc1C(=O)O	50µM	50µM	?	.	?	.
Fc1cccc2sc(Nc3nnc(-c4ccccc4)o3)nc12	.	?	.	.	?	.
Cc1ccc(OCC(=O)Nc2cc(NC(=O)COc3ccc(C)cc3)cc(C(=O)O)c2)cc1	.	.	?	.	.	.
CCCCC1=CC2=CC(=O)C(C)(OC(=O)CC)C(=O)C2=CN1Cc1ccc(OC)cc1 (centres undefined)	.	.	.	.	.	.
O=C(CSc1nc2ccccc2o1)N1CCOCC1	.	.	.	.	.	.
O=c1cc(-c2ccccc2)oc2cc(O)ccc12	.	.	.	.	/	.
O=Cc1ccccc1OCCOc1ccccc1C=O	.	.	.	.	.	.
CCC(=O)Nc1ccc(NC(=S)NC(=O)/C=C/c2ccco2)cc1	?	.	?	.	.	.
CCN(CC)c1ccc(/C=C/c2ccnc3ccccc23)cc1	/	.	.	/	/	.
COc1ccc(C(=O)Nc2c(N)nc(SCC(=O)Nc3ccc(NC(C)=O)cc3)[nH]c2=O)cc1OC	?	.	79.4µM	.	?	?
Cc1cc(=O)c2cc(C(=O)Nc3ccccc3)ccc2[nH]1	.	.	.	/	.	.
CCOc1ccc(C(=O)Nc2cccc(C(=O)O)c2)cc1Cl	.	.	.	.	.	.
CNC(=O)c1c(NC(=O)c2nc(SCc3ccc(C)cc3)ncc2Cl)sc2c1CCCC2	.	.	.	/	.	.
Cc1cc(C)c(NC(=O)Cn2cc(S(=O)(=O)Cc3ccccc3F)c3ccccc32)c(C)c1	.	.	.	/	.	.
CC(=O)NCCn1c(SCC(=O)NCc2ccco2)nc2ccccc2c1=O	.	.	.	.	.	.
Cc1ccc(NC(=O)CSC(N)=O)cc1Cl	.	.	13µM	.	.	.
CCOc1ccc(-n2c(C)cc(/C=N/NC(=O)C(N)=O)c2C)cc1	.	.	.	.	.	.
N#CCCn1cc(C(=O)NCc2ccccc2)c(-c2cccs2)n1	.	.	.	.	.	.
N#Cc1c(-c2ccco2)c2c([nH]c1=S)CCCC2	?	.	12.6µM	?	28.2µM	.
O=c1[nH]c2ccccc2c2nc3ccccn3c12	.	?	.	.	.	.
O=C(Nc1nnc(SCCC2OCCO2)s1)C1CC(=O)N(c2ccccc2)C1 (centres undefined)	?	.	?	.	?	.
COc1cc(/C=N/NC(=O)c2cc(-c3ccc4c(c3)OCO4)n[nH]2)ccc1O	?	.	?	.[11.6 µM]	8.91µM	79.4µM

Source: PubChem
